Reference: the antibiotic and cytotoxicity screens of Wong et al. (2023)
Out of some 39,000 compounds screened, about 1,500 (3.8%) were called active. The entries come from a sample that favours actives as a whole.

What follows are molecules tested on HSkMC (human skeletal muscle cells) (assay: cytotoxicity call (relative viability < 0.9)). Conditions: 10 µM.
CC(C)NC(=O)N(C)C[C@H]1Oc2c(NS(=O)(=O)c3ccc(Cl)cc3)cccc2C(=O)N([C@H](C)CO)C[C@@H]1C was tested, and the cytotoxicity call was “inactive”.
CC(=O)Nc1ccc(S(=O)(=O)CCO)cc1 was tested, and the cytotoxicity call was “inactive”.
With C[C@@H]1CN([C@@H](C)CO)C(=O)c2cc(NC(=O)Cc3cn(C)c4ccccc34)ccc2O[C@@H]1CN(C)S(C)(=O)=O the cytotoxicity call was “inactive”.
For CN(C)CCc1cc(Br)c(OCCCNC(=O)/C=C/c2cc(Br)c(OCCN3CCCCC3)c(Br)c2)c(Br)c1, the cytotoxicity call was “inactive”.
C[C@H](CO)N1C[C@H](C)[C@H](CN(C)C(=O)Nc2ccccc2)Oc2c(NC(=O)Nc3cccc4ccccc34)cccc2C1=O was tested, and the cytotoxicity call was “inactive”.
In the case of C[C@@H]1CCCCO[C@@H](CN(C)C(=O)Nc2cccc3ccccc23)[C@H](C)CN([C@@H](C)CO)C(=O)c2cc(NS(=O)(=O)c3ccc(Cl)cc3)ccc2O1, the cytotoxicity call is reported as “inactive”.
With C[C@@H]1CN([C@H](C)CO)C(=O)c2cc(NC(=O)Nc3ccc(C(F)(F)F)cc3)ccc2O[C@@H]1CN(C)CC1CCCCC1 the cytotoxicity call was “active”.
With O=C(C[C@@H]1CC[C@H]2[C@@H](COC[C@@H](O)CN2C(=O)Nc2cccc(F)c2)O1)NCCCN1CCOCC1 the cytotoxicity call was “inactive”.
COc1ccc(CN(C)C[C@H]2OCCCC[C@H](C)Oc3ccc(NC(=O)Nc4ccc(C(F)(F)F)cc4)cc3C(=O)N([C@H](C)CO)C[C@H]2C)cc1 was tested, and the cytotoxicity call was “active”.
In the case of C[C@H](CO)N1C[C@H](C)[C@@H](CN(C)Cc2ccc(Cl)c(Cl)c2)Oc2ccc(NC(=O)Nc3ccc4c(c3)OCO4)cc2CC1=O, the cytotoxicity call is reported as “active”.
For C[C@H](CO)N1C[C@H](C)[C@H](CN(C)Cc2ccc(C(=O)Nc3ccccc3N)cc2)Oc2ccc(NC(=O)Cc3cn(C)c4ccccc34)cc2C1=O, the cytotoxicity call was “inactive”.
With O=C(O)C[C@](O)(Cc1ccc(O)cc1)C(=O)O the cytotoxicity call was “inactive”.
C[C@H]1CN([C@@H](C)CO)C(=O)c2cc(NC(=O)Nc3ccccc3)ccc2O[C@H]1CN(C)C(=O)Nc1ccc(C(F)(F)F)cc1 was tested, and the cytotoxicity call was “inactive”.
For O=C1O[C@@H](c2ccccc2)[C@@H](c2ccccc2)N2[C@@H](c3ccc(O)cc3)[C@]3(C(=O)Nc4ccc(C#CC5(O)CCCCCC5)cc43)[C@@H](C(=O)N3CCCCCCC3)[C@H]12, the cytotoxicity call was “inactive”.
With C[C@@H]1CN([C@@H](C)CO)C(=O)CCCn2cc(nn2)CO[C@@H]1CN(C)Cc1ccc2c(c1)OCCN2C the cytotoxicity call was “inactive”.
With CO[C@H]1CN(C)C(=O)c2ccc(NS(=O)(=O)CC(F)(F)F)cc2OC[C@@H](C)N(C(=O)NC(C)C)C[C@@H]1C the cytotoxicity call was “inactive”.
For COc1ccc([Si](C)(C)[C@@H]2[C@@H](CC(=O)N(CCO)Cc3ccccc3)O[C@]3(C(=O)N(C)c4c(Br)cc(C)cc43)[C@H]2C)cc1, the cytotoxicity call was “inactive”.
For CCO[C@H]1OC(C(=O)N2CCN(C)CC2)=C[C@@H](c2coc3ccccc3c2=O)[C@@H]1CCCOC(=O)NCCCCCC(=O)NO, the cytotoxicity call was “inactive”.
For C[C@H]1CN([C@@H](C)CO)C(=O)c2c(c3ccccc3n2C)-c2ccccc2CO[C@H]1CN(C)C(=O)c1ccc(F)cc1, the cytotoxicity call was “inactive”.
With C[C@H](CO)N1C[C@H](C)[C@H](CN(C)S(=O)(=O)c2cccc(F)c2)Oc2cc(Br)ccc2S1(=O)=O the cytotoxicity call was “inactive”.
